Measured values from PubChem BioAssay.
Several values for one entry are separate records, joined by “and”; a condition that tells them apart may be missing. Identical values can stand only once. A number with no mark means an inactive call. Activity calls are given as the source filed them.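 How the source made its calls: active means thallium flux through the channel raised or lowered by more than 3 SD from vehicle-only wells, actives on both sides; inactive means the rest.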

Key:
Experiment in all cases: BK channel mutant inhibitors and activators – cell-based, U2OS BacMam, thallium flux, beta subunits, selectivity assay, profiling panel (AID 1259406);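 further: initial slope of Thallos dye fluorescence rise after thallium is added; log ratio against the mean of 0.3% DMSO vehicle wells on the same plate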
F380Y/beta2Delta = conditions: U2OS BacMam BK variants, at 30 µM
F380Y/beta4 = conditions: U2OS BacMam BK variants, at 30 µM
[1] = biological target: Calcium-activated potassium channel subunit alpha-1 (Homo sapiens) + Leucine-rich repeat-containing protein 26 (Homo sapiens) (UniProt Q12791+Q2I0M4); conditions: U2OS BacMam BK variants, F380Y/Slo1WT/gamma1, at 30 µM
Sequence of Calcium-activated potassium channel subunit alpha-1 (Homo sapiens) + Leucine-rich repeat-containing protein 26 (Homo sapiens) (Q2I0M4 whole entry, looked up, one chain of several): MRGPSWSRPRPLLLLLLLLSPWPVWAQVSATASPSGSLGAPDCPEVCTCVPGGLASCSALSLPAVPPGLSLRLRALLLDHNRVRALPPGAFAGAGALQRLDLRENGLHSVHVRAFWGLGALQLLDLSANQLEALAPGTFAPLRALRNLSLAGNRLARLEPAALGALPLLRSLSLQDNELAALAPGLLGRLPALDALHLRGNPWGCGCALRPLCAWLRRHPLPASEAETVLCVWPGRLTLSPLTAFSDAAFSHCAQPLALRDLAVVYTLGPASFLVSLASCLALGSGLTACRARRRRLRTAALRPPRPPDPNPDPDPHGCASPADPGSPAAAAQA

R275C = conditions: U2OS BacMam BK variants, at 30 µM
R275C/beta1 = conditions: U2OS BacMam BK variants, at 30 µM
R275C/beta2Delta = conditions: U2OS BacMam BK variants, at 30 µM
R275C/beta4 = conditions: U2OS BacMam BK variants, at 30 µM
R275C/Slo1WT/beta2 = conditions: U2OS BacMam BK variants, at 30 µM

Row | Compound | log fold change Tl+ flux (F380Y/beta2Delta) | log fold change Tl+ flux (F380Y/beta4) | log fold change Tl+ flux [1] | log fold change Tl+ flux (R275C) | log fold change Tl+ flux (R275C/beta1) | log fold change Tl+ flux (R275C/beta2Delta) | log fold change Tl+ flux (R275C/beta4) | log fold change Tl+ flux (R275C/Slo1WT/beta2)
1 | CNNCc1ccc(C(=O)NC(C)C)cc1 | 0.00407 | -0.0214 | -0.0918 | -0.164 (active) | -0.022 | -0.0281 | 0.042 | 0.0113
2 | COC(=O)C1=C(C)NC(C)=C(C(=O)OCC(C)C)C1c1ccccc1[N+](=O)[O-] (configuration not stated) | 0.514 (active) | 0.853 (active) | 0.622 (active) | 0.676 (active) | 0.741 (active) | 0.206 (active) | 1.13 (active) | 1.07 (active)
3 | CC(C)(C#N)c1cc(Cn2cncn2)cc(C(C)(C)C#N)c1 | 0.0269 | -0.0138 | 0.043 | -0.0232 | 0.00836 | 0.00182 | -0.00704 | -0.000892
4 | CN1CCN(C2=Nc3cc(F)ccc3Cc3ccccc32)CC1 | 0.0383 | 0.075 | -0.0172 | -0.0264 | 0.0276 | 0.0198 | 0.0369 | 0.0225
5 | CC(=O)Nc1ccc(CC(=O)O)cc1 | -0.0235 | -0.0309 | -0.0302 | -0.0367 | -0.0357 | -0.0277 | -0.0244 | -0.00738
6 | CCOc1cc(CC(=O)N[C@@H](CC(C)C)c2ccccc2N2CCCCC2)ccc1C(=O)O | 0.217 (active) | 0.297 (active) | 0.0882 | -0.00436 | 0.495 (active) | 0.262 (active) | 0.161 (active) | 0.0386
7 | CCCN[C@H]1CCc2nc(N)sc2C1 | 0.0149 and -0.064 | 0.049 | -0.0398 and 0.00679 | -0.0132 and -0.0398 | -0.0125 and -0.021 | -0.0052 and -0.0245 | 0.000139 | 0.0182
8 | NS(=O)(=O)c1cc(C(=O)O)c(NCc2ccco2)cc1Cl | -0.0211 | 0.0269 | -0.028 | -0.0468 | -0.0154 | -0.0184 | 0.000317 | 0.0743
9 | COc1cc(C(=O)NC2CCCNC2)cc(OC)c1OC (configuration not stated) | -0.0479 | -0.0783 | 0.00703 | -0.0701 | -0.0128 | 0.000824 | 0.00216 | -0.0186
10 | CC(=O)O[C@H]1C[C@@H]2CC[C@@H]3[C@H](CC[C@@]4(C)[C@H]3C[C@H]([N+]3(C)CCCCC3)[C@@H]4OC(C)=O)[C@@]2(C)C[C@@H]1N1CCCCC1 | 0.00769 | 0.00267 | -0.00222 | -0.114 (active) | 0.00114 | -0.0355 | 0.018 | 0.0408
11 | COc1cc(C)c(Cc2cnc(N)nc2N)cc1OC | 0.0137 | 0.0281 | 0.0784 | -0.0521 | 0.0546 | 0.0143 | 0.00157 | 0.0258
12 | Cn1c(NCCN(CCO)CCCc2ccc([N+](=O)[O-])cc2)cc(=O)n(C)c1=O | -0.007 | -0.0379 | 0.0127 | -0.128 (active) | -0.0368 | 0.012 | -0.00107 | 0.0338
13 | O=C(O)CCNC(=O)c1ccc(N=Nc2ccc(O)c(C(=O)O)c2)cc1 | -0.00246 | 0.0201 | 0 | -0.0367 | 0.0608 | 0.0174 | 0.00146 | 0.0188
14 | CC(=O)OCC(=O)NCCCOc1cccc(CN2CCCCC2)c1 | 0.000408 | -0.0388 | -0.00356 | -0.0635 | 0.00812 | 0.0201 | -0.00407 | 0.00881
15 | O=C1Nc2ccc(Cl)cc2[C@@](C#CC2CC2)(C(F)(F)F)O1 | 0.0472 | 0.0723 | 0.0446 | -0.166 (active) | 0.275 (active) | 0.119 (active) | 0.11 (active) | -0.0224
16 | CN(C)CC[C@@H](c1ccc(Br)cc1)c1ccccn1 | -0.012 | 0.0692 | 0.0361 | -0.0783 | 0.0411 | 0.0403 | 0.00601 | 0.00129
17 | NC1CCN(c2nc3c(cc2F)c(=O)c(C(=O)O)cn3-c2ccc(F)cc2F)C1 (configuration not stated) | -0.101 | 0.00828 | 0.0186 | -0.0155 | -0.00647 | -0.0395 | -0.0109 | 0.0163
18 | CCOC(=O)C1=C(C)NC(C)=C(C(=O)OC)C1c1cccc(Cl)c1Cl (configuration not stated) | -0.162 (active) | -0.261 (active) | 0.00637 | -0.00728 | -0.0274 | 0.0156 | 0.114 | -0.0293
19 | CC(C)(C)NC(=O)[C@@H]1CN(Cc2cccnc2)CCN1C[C@@H](O)C[C@@H](Cc1ccccc1)C(=O)N[C@H]1c2ccccc2C[C@H]1O | -0.0728 | -0.0768 | 0.0169 | -0.0278 | -0.00667 | -0.0261 | 0.0581 | 0.101 (active)
20 | COc1ccc(C2CNC(=O)C2)cc1OC1CCCC1 (configuration not stated) | -0.0248 | -0.115 (active) | -0.000443 | 0.0314 | 0.031 | -0.00816 | 0.0303 | 0.00671
21 | O=C(NCCN1CCOCC1)c1ccc(Cl)cc1 | -0.0313 | -0.0725 | -0.000886 | -0.0119 | -0.015 | -0.0276 | -0.0049 | -0.0216
22 | CCCc1nc(C)c2c(=O)[nH]c(-c3cc(S(=O)(=O)N4CCN(CC)CC4)ccc3OCC)nn12 | 0.0398 | 0.0304 | 0.0127 | -0.0462 | 0.019 | 0.017 | -0.00355 | 0.00306
23 | CN(C/C=C/C#CC(C)(C)C)Cc1cccc2ccccc12 | -0.0506 | -0.0252 | 0.0229 | -0.0273 | -0.3 (active) | -0.238 (active) | -0.00168 | 0.012
24 | COc1cc(C)nc(-n2nc(C)cc2OC)n1 | -0.0214 | -0.018 | -0.00579 | 0.031 | 0.00544 | 0.0107 | -0.0217 | -0.00369
25 | CC(c1cc2ccccc2s1)N(O)C(N)=O (configuration not stated) | 0.0219 | 0.0185 | 0.0287 | 0.00217 | 0.0284 | 0.0541 | -0.0188 | 0.0381
26 | O=C1[C@H]2CCCC[C@H]2C(=O)N1CCCCN1CCN(c2nsc3ccccc23)CC1 | 0.0368 | 0.0464 | -0.0162 | -0.0177 | 0.107 (active) | 0.0344 | 0.0306 | -0.00391
27 | COc1cc2nc(N3CCN(C(=O)C4COc5ccccc5O4)CC3)nc(N)c2cc1OC (configuration not stated) | -0.269 (active) | -0.235 (active) | -0.00742 | -0.0618 | 0.0698 | -0.0306 | -0.0729 | 0.00736
28 | CNCC(O)c1ccc(O)c(O)c1 (configuration not stated) | 0.0367 | -0.0084 | 0.0503 | 0.0399 | -0.0203 | -0.0287 | -0.0313 | -0.0974
29 | COc1ccc(CN2CCN(C(c3ccc(F)cc3)c3ccc(F)cc3)CC2)c(OC)c1OC | -0.015 | 0.0162 | -0.00669 | -0.0264 | -0.0636 | -0.0699 | 0.0197 | -0.00919
